Laboratory results from PubChem BioAssay AID651657 (Broad Institute, 2012).
Entries with a potency or affinity are not part of this list. Active and inactive are the calls of the source.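 How the source made its calls: active means signal falls, with fitted half-maximal concentration at most twice the top valid dose tested; inconclusive means flat curve with partial signal loss, or poor curve fit; inactive means the rest, including signal rising instead.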

Biological target: DNA repair and recombination protein RAD54-like (Homo sapiens) (UniProt Q92698)
Sequence (Q92698 whole entry, looked up): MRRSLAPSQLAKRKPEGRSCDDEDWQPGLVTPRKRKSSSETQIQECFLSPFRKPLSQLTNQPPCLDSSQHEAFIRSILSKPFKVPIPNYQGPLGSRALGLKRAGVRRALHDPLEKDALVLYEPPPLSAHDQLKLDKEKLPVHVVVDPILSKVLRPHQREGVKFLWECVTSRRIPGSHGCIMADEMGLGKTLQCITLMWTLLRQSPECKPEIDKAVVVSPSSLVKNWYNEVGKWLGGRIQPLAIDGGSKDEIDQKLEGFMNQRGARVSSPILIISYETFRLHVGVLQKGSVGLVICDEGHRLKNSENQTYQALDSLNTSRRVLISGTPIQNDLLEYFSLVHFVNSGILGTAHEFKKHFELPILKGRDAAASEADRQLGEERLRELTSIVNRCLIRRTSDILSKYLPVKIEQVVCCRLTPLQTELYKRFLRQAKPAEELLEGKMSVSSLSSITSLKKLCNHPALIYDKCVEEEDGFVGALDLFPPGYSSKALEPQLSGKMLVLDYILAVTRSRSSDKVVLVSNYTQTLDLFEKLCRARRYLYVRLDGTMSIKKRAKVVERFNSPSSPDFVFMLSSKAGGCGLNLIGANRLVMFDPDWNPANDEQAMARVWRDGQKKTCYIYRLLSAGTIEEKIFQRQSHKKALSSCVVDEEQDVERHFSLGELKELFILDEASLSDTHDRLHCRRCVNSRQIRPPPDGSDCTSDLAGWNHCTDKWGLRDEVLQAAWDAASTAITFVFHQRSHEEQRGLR
Assay: inhibitors of human RAD54 branch migration, confirmation, biochemical, fluorescence, cherry-picked samples, dose series (AID 651657)
Conditions: FAM/BHQ fluorescence, 60 min; series mostly up to 50 µM; activity change, negative = inhibition: at the top concentration

Compound	activity change, negative = inhibition
Nc1ccc(CCN2CCCC2)cc1	-2.84% (inactive)
CCN1CCN(c2ccc(N)c(C)c2)CC1	-10.9% (inactive)
Nc1ccnn1C1CCNCC1	0.708% (inactive)
